This note sets out measurements from the supplement of paper PMC11417369.

± gives the standard deviation of the averaged measurements. In all, about 25,000 sequences were measured (“ln(normalized median fluorescence intensity)”: median about 8.6, highest 2% from about 10 on). The list comes from a sample in which the highest values are over-represented; it also holds similar and randomly drawn sequences.

For the experiment, the system named is PfAP2-EXP AP2 domain (GST-tagged). Put plainly: gcPBM binding intensity (ln(normalized median fluorescence intensity)); higher = stronger DNA binding. An outline of the steps:
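Binding intensity is defined as the maximum Masliner-normalised natural-log median intensity across replicate spots for either probe orientation. It was measured on an Agilent 4 × 180k array of primer-extended double-stranded 36-bp intergenic genomic probes and negative controls, to which GST-tagged P. falciparum DNA-binding domains made in E. coli were applied for 1 h in 1× PBS with 1% milk, 0.2 mg/ml BSA, 0.5% salmon testes DNA and 0.03% Triton X-100. Detection was by Alexa488 anti-GST antibody and scanning at 488 nm.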
Consider “TTTTTTTTTTGATGCACACACCTGAACGAGTTAATA [CACACA_site4329]”, for which the “gcPBM binding intensity (ln)” value came to 8.83 ± 0.37.
The same measure for “AAGTTTTTTTTTAACACACACATAATAAAATAAATA [CACACA_site446]”: 8.46 ± 0.31.
To “TTCATATTTCATATATGTACTTATGTTCAATATAGT [XGTACX_site3811]” belongs 8.31 ± 0.3; to “GTTGCAATTAACACTAGTACATATAAGTAGTTTATT [XGTACX_site2063]”, 8.72 ± 0.18.
On to “TTAGGCAAGGCGGGGGGTACGTTTTTATATAATTAT [XGTACX_site8029]”, for which the “gcPBM binding intensity (ln)” value turned out to be 10.7 ± 0.18.
As for “CATACATACATACATACACACATACAGATATATATA [CACACA_site4890]”, the “gcPBM binding intensity (ln)” value was determined as 9.15 ± 0.32.
The same measure for “ACTAATTACTATAAAACACACATATATATATATATA [CACACA_site2591]”: 10.2 ± 0.29; for “TTATATTATACATACACACCCATATAATATGTTTTT [CACACA_site4636]”: 8.73 ± 0.42.
To “AAAAAAAAAAAACATACACACATACATACATATATA [CACACA_site8222]” belongs 8.48 ± 0.4; to “AAATAAAGAAATATATGTACATATATATATATATAT [XGTACX_site5131]”, 10.4 ± 0.28.
The same measure for “TTAAATGTTATATATTGTACATATAATATATGTATT [XGTACX_site1492]”: 8.27 ± 0.19; for “AATACGTTTATATATTGTACGTTATATATATATATA [XGTACX_site7452]”: 9.91 ± 0.33; for “ACAAATAAATATATATGTACATATATTTTTTTATTT [XGTACX_site2989]”: 8.56 ± 0.37.
As for “ATTTATTAATTACCATGTATAAAAAATTATATAATA [CACACA_negctrl_site581]”, the “gcPBM binding intensity (ln)” value stood at 8.19 ± 0.51.
With “AAAAAAAAAAAAAAAAAAAAAAAAAAAATTCTATAT [GTGCAC_negctrl_site468]”, the “gcPBM binding intensity (ln)” value was determined as 9.28.
The same measure for “TTATTTTTATATTTTAATTTTAAAAAAATTTTAATT [CACACA_negctrl_site777]”: 8.04 ± 0.46.
To “ATAAATAAATAAATACGTACATATATATATATATAT [XGTACX_site8838]” belongs 9.98 ± 0.38; to “TCAAAGCACAGATACACACACATATATATATATATA [CACACA_site287]”, 10 ± 0.42; to “TCCCATAATATTAGTAGTACTATTAATATTTTCAGG [XGTACX_site4925]”, 8.33 ± 0.42.
The same measure for “TTTATATTTATATATACACACATATACATCCTATTT [CACACA_site3079]”: 8.54 ± 0.31.
For the sequence “CATATATATTTTATATGTACATATATATTTTATATA [XGTACX_site8665]”, the “gcPBM binding intensity (ln)” value was found to be 8.45 ± 0.25.
The same measure for “ATATATTTTTACCATACACACATATAACAAATATAT [CACACA_site7706]”: 8.75 ± 0.44.
To “TAATTCGCAAAAGAAAGAAATTAAGAAAAAGAAAAA [XGTACX_negctrl_site614]” belongs 8.32 ± 0.68; to “TATATATATATATATACACACATATACATATTGTTT [CACACA_site3499]”, 10.2 ± 0.32.
The same measure for “ATATATATATATATATGTACATATATTTTTATTTAT [XGTACX_site3508]”: 10.3 ± 0.26.
In the case of “ATATAGAATGTTTACACACGCAATAAATATATATAT [CACACA_site217]”, the “gcPBM binding intensity (ln)” value was 9.27 ± 0.13.
To “TTTTTTTTTTTCGGGGGTACTAATATATTATTAATA [XGTACX_site7809]” belongs 10.4 ± 0.34.
As for “CAAGAAAAGAAACACACACACATATATATATATATA [CACACA_site3881]”, the “gcPBM binding intensity (ln)” value worked out at 10.1 ± 0.26.
“TTTTATTATATATATTGTACATATATTTTTATTTTT [XGTACX_site1564]”: the “gcPBM binding intensity (ln)” value was found to be 8.62 ± 0.33.
In the case of “TTAATATATTTTAAAAGTACATAATATTATTTTTTA [XGTACX_site3642]”, the “gcPBM binding intensity (ln)” value is 8.04 ± 0.26.
The same measure for “AAAAGGAACAGACACACACACATATATAAATATGTA [CACACA_site7656]”: 8.4 ± 0.59; for “GATCACTGAATAAAGGCACACATCTGACTAATTTTT [CACACA_site66]”: 8.36 ± 0.39; for “CTCATCCTTACATACACACACATATATATATATATA [CACACA_site103]”: 10.2 ± 0.29.
The same measure for “AAATATTACCATGTGAAAATTTTACTGCAACATGAA [TGCATGCA_negctrl_site609]”: 8.71 ± 0.38.
To “GGTATACGCAAGTATACACACATATATATATATATA [CACACA_site3240]” belongs 10.1 ± 0.47.
Regarding “TGCAATTGTAAAGGCGCACACATATATATATATATA [CACACA_site4894]”, the “gcPBM binding intensity (ln)” value came out at 10.1 ± 0.34.
The same measure for “ATATATATATATATATGTACATATTATTCTCATTGT [XGTACX_site6259]”: 9.88 ± 0.28; for “AAATATATAATACATATGTAATATGCATATATATAT [GTGCAC_negctrl_site450]”: 9.72 ± 0.16; for “GCATCCCTTTTTATGTGTACATACAAAGGCAATTAC [XGTACX_site6977]”: 8.86 ± 0.33.
Consider “TAAAATTTACAACACTGTACTTGAATTTATCTTTAA [XGTACX_site241]”, for which the “gcPBM binding intensity (ln)” value came to 8.25 ± 0.37.
With “ATATAGATGCATAATACACACATCAGATAATTAACC [CACACA_site6871]”, the “gcPBM binding intensity (ln)” value was determined as 8.64 ± 0.33.
To “AAAAAATTATAAAAGTGTACATATATATATATATAT [XGTACX_site154]” belongs 10 ± 0.38.
To “AAAATAAAATTAGTTGCATGCAACTTAAACAGAAAT [TGCATGCA_site860]” belongs 10.3 ± 0.35.
The same measure for “ATAATATATATATATAGTACATATATATAATATTCT [XGTACX_site2445]”: 8.2 ± 0.24; for “AAAACATCAAAAATGTGTACATATATATATATATAT [XGTACX_site8884]”: 10.3 ± 0.21; for “ATATATGATGTATTTGTGCACATATATATATTATTA [GTGCAC_site9471]”: 8.75 ± 0.028.
Turning to “TTTTTTTTTATATTTAGTACATATATATTATTATAT [XGTACX_site3334]”, the “gcPBM binding intensity (ln)” value amounted to 8.39 ± 0.31.
